TDP1 inh: qHTS Assay for Inhibitors of Tyrosyl-DNA Phosphodiesterase (TDP1); recombinant TDP1, AlphaScreen DNA substrate cleavage; Potency, µM (top dose mostly 130 µM), for inactives: top-dose activity change, negative = inhibition, most hits filed as inhibitors; AID 485290, 2010; Tyrosyl-DNA phosphodiesterase 1 (Homo sapiens), Q9NUW8; hit rate 0.28% among 350,000; note: nearly all actives have a fitted effect of over 40% in size
Target sequence (Q9NUW8 whole entry, looked up): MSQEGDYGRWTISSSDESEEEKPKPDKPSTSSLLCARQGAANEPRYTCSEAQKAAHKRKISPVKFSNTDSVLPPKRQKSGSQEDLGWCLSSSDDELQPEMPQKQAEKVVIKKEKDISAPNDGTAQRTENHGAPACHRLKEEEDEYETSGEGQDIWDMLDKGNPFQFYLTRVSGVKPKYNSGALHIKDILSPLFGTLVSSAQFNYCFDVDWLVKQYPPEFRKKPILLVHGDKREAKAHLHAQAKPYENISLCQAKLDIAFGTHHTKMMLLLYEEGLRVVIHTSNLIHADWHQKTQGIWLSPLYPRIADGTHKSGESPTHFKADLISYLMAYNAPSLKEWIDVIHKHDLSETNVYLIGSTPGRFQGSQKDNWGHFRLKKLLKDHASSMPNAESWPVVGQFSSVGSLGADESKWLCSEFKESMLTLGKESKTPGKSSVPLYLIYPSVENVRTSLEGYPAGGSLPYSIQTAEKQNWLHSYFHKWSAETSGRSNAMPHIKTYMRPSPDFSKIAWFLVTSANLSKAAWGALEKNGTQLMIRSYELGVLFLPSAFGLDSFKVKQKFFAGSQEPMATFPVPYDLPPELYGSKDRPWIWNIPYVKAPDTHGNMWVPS
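Signal: AlphaScreen proximity between streptavidin donor and anti-FITC acceptor beads on intact substrate. Reaction: Tdp1 1 nM, substrate 15 nM final, 5 min RT after 15 min compound preincubation.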
GCN5L2 inh: qHTS Assay for Inhibitors of GCN5L2. GCN5L2 HAT assay, ThioGlo1 CoA-SH fluorescence. Potency, µM (highest dose often 58.9 µM), inactives show at the highest dose activity change, negative = inhibition, hits mostly inhibitors. hit rate 0.21% among 390,000. AID 504327, 2011
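GCN5L2 (20 nM) in 50mM HEPES pH 7.5, 0.1mM EDTA, 0.01% Tween-20 preincubated 15 min with compounds at room temperature. Reaction started with H3(1-25) 75uM, acetyl-CoA 70uM, ThioGlo1 50uM; CoA-thiol fluorescence (Ex340/Em540) read at 0 and 20 min.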
PLK1 PBD block: qHTS for Inhibitors of PLK1-PDB (polo-like kinase 1 - polo-box domain): Primary Screen | Plk1 PBD binding of FITC phosphopeptide, fluorescence polarization | Serine/threonine-protein kinase PLK1 (Homo sapiens), P53350 | hit rate 2.8% among 360,000 | Potency, µM, inactives show max response, negative = inhibition, usual class: inhibitors; note: series mostly up to about 57 µM; nearly all actives have a fitted effect of over 65% in size
TDP1 cell noCPT: qHTS for Inhibitors of human tyrosyl-DNA phosphodiesterase 1 (TDP1): qHTS in cells in absence of CPT; DT40 Tdp1-/- hTDP1 cells, no CPT, ATP luminescence, 48 h; Potency, µM (top dose mostly 46.2 µM), for inactives: at the highest dose activity change, negative = growth inhibition, usual class: inhibitors; hit rate 15% among 420,000; note: nearly all actives have a fitted effect of over 55% in size
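Growth of hTDP1-complemented DT40 Tdp1-knockout cells is measured by ATP luminescence after at least 48 hr compound exposure at 37 °C, with DMSO substituting for the 20 nM CPT used in the parallel screen.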
TDP1 cell CPT: qHTS for Inhibitors of human tyrosyl-DNA phosphodiesterase 1 (TDP1): qHTS in cells in presence of CPT | chicken DT40 Tdp1-/-;hTDP1 cells + 20 nM CPT, ATP luminescence, 48 h | Potency, µM (titrated, usually from 46.2 µM), for inactives: top-dose activity change, negative = growth inhibition, actives largely listed as inhibitors | hit rate 12% among 420,000; note: nearly all actives have a fitted effect of over 55% in size
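Chicken DT40 Tdp1-/- cells stably complemented with human TDP1 were seeded at 400 cells/well in medium containing 20 nM camptothecin, exposed to pin-transferred compounds, and grown at 37 °C for at least 48 hr. Viability was read as ATP luminescence.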
VDR inh: Inhibitors of the vitamin D receptor (VDR): qHTS. Vitamin D3 receptor (Homo sapiens), P11473. VDR-SRC2-3 peptide fluorescence polarization, 2 h. Potency, µM, for inactives: max response, negative = inhibition, hits mostly inhibitors. hit rate 0.93% among 400,000. AID 504847, 2011
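Inhibition of the VDR/SRC2-3 peptide interaction is quantified by fluorescence polarization. Compounds (23 nl, pintool) incubate with the reagents for 2 hours at ambient room temperature.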
Numbers without * were called inactive; ? = inconclusive; · = no result shown; [ ] = dose if it differs, or a comment. A selection: hits, their analogues and other compounds. The true share with any hit is near 18%. Calls come from the whole dose curve; as a rule, active = well fitted curve in the direction sought with a large enough effect; inconclusive = small, poorly fitted or top-dose-only effect, or another doubt; inactive = no such curve, though single readings can be large; an effect the other way counts as inactive or inconclusive. % is set by controls: 0 for no effect and ±100 for the full control effect; potency is the fitted concentration of half-maximal effect.

SMILES | TDP1 inh | GCN5L2 inh | PLK1 PBD block | TDP1 cell noCPT | TDP1 cell CPT | VDR inh
CC(=O)Oc1ccc(Cn2c(C)c(C(=O)N(C)Cc3ccc(F)cc3)sc2=O)cc1 | · | · | -6% | ? | ? | ·
O=C(COc1ccc(Cl)cc1)Nc1cc(S(=O)(=O)N2CCCCC2)ccc1N1CCCCC1 | 6% | -5% | 0% | 10µM* | 2.9µM* | -13%
Cc1oc(-c2ccccc2)cc1C(=O)NC1CCN(Cc2ccccc2)CC1 | -1% | -5% | -11% | -27% | -19% | 7%
CCOC(=O)CSc1nc2cc(C(=O)N3CCC(C(N)=O)CC3)ccc2c(=O)n1C1CCCCC1 | 5% | 1% | 0% | -11% | -2% | -2%
CC(C)NC(=O)c1ccc(Cn2c(=O)c3cccn3c3cccnc32)cc1 | 3% | 2% | · | ? | 4% | -3%
O=C(Cc1cccs1)N(c1ccc(Br)cc1)C1C=CS(=O)(=O)C1 (stereo not given) | 5% | -4% | ? | ? | 16µM* | -15%
CCC(C)(C)C1CCc2nc3ccccc3c(C(=O)OC(C)C(=O)Nc3c(C)n(C)n(-c4ccccc4)c3=O)c2C1 (stereo not given) | -3% | -4% | -6% | ? | 23µM* | -19%
Cc1ccc(C2CC2c2n[nH]c(=S)n2-c2ccc(C)cc2)cc1 (stereo not given) | 6% | -1% | -19% | ? | -33% | 3%
CC1Sc2ccc(S(=O)(=O)N3CCN(c4cccc(Cl)c4)CC3)cc2NC1=O (stereo not given) | 1% | ? | -14% | ? | -22% | -6%
COc1cccc(CNc2nc(NCc3ccccc3)nc3ccsc23)c1 | · | · | 5% | 4.1µM* | 2.1µM* | ·
Cc1ccsc1C(=O)NCc1ccc(F)cc1 | 1% | -1% | -10% | 5% | 2% | -2%
COC(=O)c1ccccc1NC(=O)Cn1c(=O)n(CCCC(=O)NCCc2ccc(OC)c(OC)c2)c(=O)c2ccccc21 | -3% | -4% | · | -8% | -6% | 10%
Nc1nc(N2CCOCC2)cc(=O)[nH]1 | 4% | -28% | -13% | -5% | 2% | -11%
CCCCOc1ncnc2c1[nH]c1ccc(C)cc12 | -4% | -7% | 3% | 21µM* | ? | -7%
O=C(CN1CCCc2ccccc21)N/N=C/c1ccccc1 | 8% | -5% | -11% | 16µM* | ? | 2%
Fc1ccc(Nc2nc(SCc3cccc(F)c3)nc3ccccc23)cc1 | -8% | -5% | · | 16µM* | 15µM* | 11%
COc1ccc(CCNC(=S)Nc2ccccc2C)cc1 | 6% | -4% | -6% | ? | ? | 5%
Cc1ccc(C(=O)Nc2ccc3oc(-c4ccc(C(C)(C)C)cc4)nc3c2)cc1 | 0%[12.3 µM] | 0% | · | 8.2µM* | ? | -2%
COc1ccc(C)cc1Nc1n[n+](-c2ccccc2)c(-c2c(Cl)cccc2Cl)s1 | · | -6% | -11% | 13µM* | 21µM* | -23%
Cc1noc(C)c1COc1cccc(C(=O)Nc2ccc3c(c2)OCO3)c1 | -2% | -6% | 6% | -16% | ? | -13%
CCCN1C(=O)C(=O)c2cc(C)ccc21 | 0% | -6% | -16% | 3.3µM* | 2.1µM* | -8%
Cc1c(C(=O)N/N=C/C(C)C)[nH]c2c([N+](=O)[O-])cccc12 | 4% | -5% | -9% | 23µM* | 4% | 2%
COc1ccc([C@@H]2CC=C(C(=O)O)[C@H](c3ccccc3F)N2S(=O)(=O)c2ccccc2C)cc1 | 4% | -1% | 2% | 6% | -5% | 2%
COc1ccccc1N1CCN(c2ncc(C(=O)N3CCN(c4cccc(Cl)c4)CC3)c3ccccc23)CC1 | 1% | -13% | -5% | 2.6µM* | 2.6µM* | 15%
CN(C)CCCN1c2ccccc2C(C)(C)c2ccccc21 | 2% | -11% | · | ? | ? | 4%
SMILES | TDP1 inh | GCN5L2 inh | PLK1 PBD block | TDP1 cell noCPT | TDP1 cell CPT | VDR inh
CSCCC(NS(=O)(=O)c1ccc2c(c1)oc(=O)n2C)C(=O)N1CCN(c2cc(Cl)ccc2C)CC1 (stereo not given) | 3% | -4% | · | 15µM* | ? | 0%
CCCCNC(=O)c1onc(CSc2ccc(F)c(F)c2)c1C(=O)NCCCC | · | · | 5% | ? | 16µM* | -1%
Cc1cnc(CNC(=O)C2(C)CCCN2CC(C)C)cn1 (stereo not given) | · | · | -3% | -8% | -18% | ·
CCc1nc2ccc(C(=O)NCCOc3ccc(OC)cc3)cn2c1N(C)Cc1ccc(N(C)C)cc1 | · | · | -5% | ? | 23µM* | ·
NC(=O)CC(NC(=O)c1ccc(Br)cc1)c1ccc(N2CCC(Br)CC2)c([N+](=O)[O-])c1 (stereo not given) | 0% | 16% | -14% | 12µM* | 18µM* | -7%
Cc1cccc(OCc2ccc(-c3nc(C#N)c(NCCN(C)C)o3)o2)c1 | 7% | -4% | · | ? | ? | -6%
C/C(=N/NS(=O)(=O)c1cc(C)ccc1C)c1ccncc1 | 7% | -9% | 15µM* | 2% | 5% | ?
N#Cc1ccc(-c2c(-c3ccccc3)ncc3cc(F)ccc23)cc1 | -6% | 1% | -21% | 16µM* | 10µM* | -10%
CC(C)(C)C(=O)/C=C/Nc1ccccc1O | 4% | -11% | 2% | 13µM* | 12µM* | -15%
Cc1ccc(O)c(-c2cc(C(F)(F)C(F)F)[nH]n2)c1 | 4% | -7% | -8% | 16µM* | ? | 6%
CCOc1cc(/C=N/NS(=O)(=O)c2ccccc2)ccc1OS(=O)(=O)c1ccc(C)cc1 | 1% | -9% | -4% | -25% | ? | -1%
NC(=S)N/N=C/c1ncc(C(F)(F)F)cc1Cl | 7% | -4% | -4% | 0.52µM* | 0.41µM* | ?
O=C(Nc1cccc([N+](=O)[O-])c1)c1ccc([N+](=O)[O-])o1 | · | · | -28% | 3.7µM* | 1.8µM* | ·
